The full list was thinned out, with hits kept by preference.
Tg IFNy HTS = T. gondii growth inhibition under IFN-gamma; Toxoplasma gondii growth in IFN-gamma-treated host cells; stronger effect = lower value; AID 1259416; activity change, negative = inhibition, % (concentration not given with the values); 69,000 compounds, 3.8% hits; in the data active = activity change below about -70%, passing the limit was not always enough;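 note: host cells are HeLa cells infected with Toxoplasma gondii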
Numbers without * were called inactive; ! = not confirmed by another sample.

How did Cc1ccc(NC(=O)CS(=O)CC(=O)Nc2ccc3c(c2)CCC3)cc1Cl (stereo not given) do in these assays?
Tg IFNy HTS: -88*

Results for C[C@@H]1CN([C@@H](C)CO)C(=O)c2c(c3ccccc3n2C)-c2ccccc2CO[C@@H]1CN(C)C(=O)[C@@H](Cc1ccccc1)N(C)C ?
Tg IFNy HTS: -31

Results for O=Cc1ccc(N2CCCCC2)cc1 ?
Tg IFNy HTS: -3

What do the screens show for `C=C(C)CNC(=S)Nc1scc(-c2ccsc2)c1C(=O)OCC`?
Tg IFNy HTS: 3

What do the screens show for `CCOc1ccc(-c2nc3c(s2)CN(S(=O)(=O)Cc2ccccc2)CC3)cc1`?
Tg IFNy HTS: 10

Results for Cn1nc(C(C)(C)C)cc1C(=O)Nc1c(-c2ccccc2)c(C(F)(F)F)nn1C ?
Tg IFNy HTS: -95*

What do the screens show for `CC1Cc2ccccc2N1C(=O)Cn1nnc(-c2ccccc2F)n1` (stereo not given)?
Tg IFNy HTS: -7

What do the screens show for `COc1ccc(OCC(=O)Nc2cccc(-c3nnc4c5ccccc5c(C)nn34)c2)cc1`?
Tg IFNy HTS: -76*

How did COC(=O)c1cc(C2CC2)nc2c1c(=O)n(Cc1nc(-c3ccc(OC)cc3)oc1C)c(=O)n2C do in these assays?
Tg IFNy HTS: 8

Results for CC(=O)N1CC(=O)N(c2ccccc2)CC12CCN(C(=O)C1CCOCC1)C2 (stereo not given) ?
Tg IFNy HTS: 3

What do the screens show for `COc1cccc(CC(=O)NC(c2cc(=O)n3[nH]c(-c4ccccn4)cc3n2)C(C)C)c1` (stereo not given)?
Tg IFNy HTS: 2

Results for Cc1cccc(C(=O)N2CCc3c([nH]c4ccccc34)C2c2cccnc2)c1 (stereo not given) ?
Tg IFNy HTS: -109*

What do the screens show for `Cc1ccc(S(=O)(=O)N(C)c2cncc(C(=O)N3CCN(c4ccccc4)CC3)c2)cc1`?
Tg IFNy HTS: -26

Results for CC1CCN(c2ncnc3c2cnn3CC(=O)NCc2ccccc2Cl)CC1 ?
Tg IFNy HTS: -95*

How did CC(C)c1cc(C(=O)N(C)Cc2cnn(-c3ccc(F)cc3)c2)n(C)n1 do in these assays?
Tg IFNy HTS: -52

Results for Cc1ccc(C(=O)N2CCC3(CC2)CC(CC(=O)NCC2CC2)c2ccccc23)o1 (stereo not given) ?
Tg IFNy HTS: -13

How did O=C(CCc1c[nH]c2ccccc12)N1CCN(c2cc(-c3cccnc3)[nH]n2)CC1 do in these assays?
Tg IFNy HTS: 104

How did CCN1c2cc(Cl)ccc2C(=O)NC12CCN(C(=O)Nc1ccc(C)cc1C)CC2 do in these assays?
Tg IFNy HTS: 44

How did O=C1C(=O)N(Cc2ccc(Cl)c(Cl)c2)c2ccccc21 do in these assays?
Tg IFNy HTS: 20

How did COc1ccc2c(c1)NC1(CCN(S(=O)(=O)c3cccc(C#N)c3)CC1)c1cccn1-2 do in these assays?
Tg IFNy HTS: -22

What do the screens show for `COc1cc([C@@H]2c3cc4c(cc3[C@@H](O[C@@H]3O[C@@H]5CO[C@@H](C)O[C@H]5[C@H](O)[C@H]3O)[C@H]3COC(=O)[C@H]23)OCO4)cc(OC)c1O`?
Tg IFNy HTS: -80*

Results for Cn1c(=O)c2c(ncn2Cc2ccccc2Cl)n(C)c1=O ?
Tg IFNy HTS: -1

Results for O=C(O)c1c2ccccc2nc2ccccc12 ?
Tg IFNy HTS: -75*

Results for Cc1nn(CC(=O)Nc2ccc(N3CCOCC3)cc2)c(C)c1Br ?
Tg IFNy HTS: -4

How did CCCCN(C)C(=O)c1cc2cccnc2n(Cc2ccc(F)cc2)c1=O do in these assays?
Tg IFNy HTS: 38

Results for Cc1cccc(COc2cccnc2N)c1 ?
Tg IFNy HTS: 42

What do the screens show for `COc1ccc(CNc2ncc(-c3cc(C)no3)c(-c3ccoc3)n2)cc1OC`?
Tg IFNy HTS: 96

Results for CN(C)CCN1CCc2ncc(Cn3cncn3)n2CC1 ?
Tg IFNy HTS: -15

What do the screens show for `CSc1ccc(C2c3[nH]c4ccccc4c3CCN2C(=O)c2ccncc2)cc1` (stereo not given)?
Tg IFNy HTS: 309

How did Cn1ncc2c(Sc3ccc(Cl)cc3)ncnc21 do in these assays?
Tg IFNy HTS: -66

Results for N[C@@H]1CCCCN(c2c(F)cc3c(=O)c(C(=O)O)cn(C4CC4)c3c2Cl)C1 ?
Tg IFNy HTS: -9

How did O=S(=O)(c1ccc(F)cc1)N1CCCCN2[C@@H](CO)[C@H](c3ccc(-c4cncnc4)cc3)[C@@H]2C1 do in these assays?
Tg IFNy HTS: 3

What do the screens show for `CC(=O)Nc1ccc(S(=O)(=O)Nc2cncc(C(=O)Nc3cccc(C)c3C)c2)cc1`?
Tg IFNy HTS: -16

How did OC(CSc1nc2ccccc2s1)Cn1c2ccccc2c2ccccc21 (stereo not given) do in these assays?
Tg IFNy HTS: -75*

Results for COc1ncccc1-c1cnoc1-c1ccsc1 ?
Tg IFNy HTS: -6

How did COC1C2CCCC1CN(c1nncs1)C2 (stereo not given) do in these assays?
Tg IFNy HTS: -13

Results for COc1ccc(-n2ccnc2-c2ccc(CO)o2)cc1OC ?
Tg IFNy HTS: -3

What do the screens show for `Cc1cccc(-c2nc(C)c(CCNS(=O)(=O)c3cc(C)c(C)cc3C)s2)c1`?
Tg IFNy HTS: 338

Results for Oc1cccc(C2CCN(C3CCC4(CCNCC4)CC3)CC2)c1 ?
Tg IFNy HTS: 7

How did COC(=O)c1ccc(-c2noc(CN3CCN(C(=O)C4CCCO4)CC3)n2)cc1 (stereo not given) do in these assays?
Tg IFNy HTS: -1

Results for Cc1ccc(C2(O)CCN(c3nccc(N4CCC(O)C4)n3)CC2)nc1 (stereo not given) ?
Tg IFNy HTS: -9

Results for CCC(C)NC(=O)Cn1c(=O)cc(-c2nc(C(C)C)no2)c2ccccc21 (stereo not given) ?
Tg IFNy HTS: 85

Results for O=C(NCCCN1CCOCC1)c1csc(-c2ccc(N3CCCC3)nc2)n1 ?
Tg IFNy HTS: -1

How did CC12CCC3c4ccc(O)cc4CCC3C1CCC2=O (stereo not given) do in these assays?
Tg IFNy HTS: -63

Results for CCCCCCCCCCCCCCCC[n+]1ccccc1 ?
Tg IFNy HTS: -91*

How did COc1ccc(-n2nc(C(=O)O)nc2C)cc1 do in these assays?
Tg IFNy HTS: 24

What do the screens show for `COc1ccc(C2NC(C(=O)O)Cc3c2[nH]c2ccccc32)cc1CN1CCN(c2ccc(F)cc2)CC1` (stereo not given)?
Tg IFNy HTS: 2

Results for O=C(c1c(F)cccc1F)N1CCN(S(=O)(=O)c2cc3c4c(c2)CCC(=O)N4CCC3)CC1 ?
Tg IFNy HTS: -30

Results for O=C(NCc1ccc(-c2ccc(F)cc2F)o1)Nc1ccc(Cl)cc1 ?
Tg IFNy HTS: -69

What do the screens show for `CCC(=O)Nc1ccc2c(c1)OC[C@H](C)N(Cc1ccccc1)C[C@@H](C)[C@@H](OC)CN(C)C2=O`?
Tg IFNy HTS: 211

Results for CC(=O)N1CCCn2nc(C(=O)NCc3nc4ccccc4[nH]3)cc2C1 ?
Tg IFNy HTS: 40

What do the screens show for `CCOC(=O)c1cc(C2CC2)nc2c1c(=O)n(CC(=O)c1c(C)n(C)c3ccccc13)c(=O)n2C`?
Tg IFNy HTS: 8

Results for CCc1ccccc1NC(=O)c1nnn(Cc2nc(-c3cccc(OC)c3OC)oc2C)c1C ?
Tg IFNy HTS: -84*

What do the screens show for `CCCNC(=O)N(C)C[C@@H]1Oc2cc(C#C[C@@H](C)O)ccc2S(=O)(=O)N([C@H](C)CO)C[C@H]1C`?
Tg IFNy HTS: -38

Results for CCC(=O)N1CCCC(c2cnc(Nc3nccs3)cn2)C1 (stereo not given) ?
Tg IFNy HTS: -29

What do the screens show for `c1ccc2c(Cc3c[nH]c4ccccc34)c[nH]c2c1`?
Tg IFNy HTS: 10

Screens from PubChem BioAssay.
